# Assay results: paper PMC12820563, “FoxP3 forms a head-to-head dimer in vivo and stabilizes its multimerization on adjacent microsatellites”
# Over roughly 16,000 sequences, “rpm ratio (pull-down/input)” has its median near 0.5; the highest 2% begin near 5.5. The full list was thinned out, with the highest values kept by preference.
# Target: T1, MBP-FoxP3dN (Mus musculus, UniProt Q99JB6 188-423)
# T1 sequence: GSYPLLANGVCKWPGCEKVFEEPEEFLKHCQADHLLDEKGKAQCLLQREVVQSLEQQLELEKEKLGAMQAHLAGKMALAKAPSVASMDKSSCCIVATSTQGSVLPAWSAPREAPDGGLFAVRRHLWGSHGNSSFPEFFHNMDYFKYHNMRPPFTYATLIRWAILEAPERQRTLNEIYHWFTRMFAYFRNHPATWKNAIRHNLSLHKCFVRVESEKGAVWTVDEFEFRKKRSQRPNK
# Experiment: PD-seq (MBP pull-down with sequencing); 20 mM Tris-HCl pH 7.5, 100 mM NaCl, 1.5 mM MgCl2, 0.4 uM protein, 0.1 uM dsDNA library, 30 min, room temperature, amylose pull-down; high values mean tight binding
# Conditions: protein: recombinant; tags: His6-MBP; chain copies: 2; dsDNA, one strand shown
# Outline: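 Protein and DNA were mixed at 0.4 µM and 0.1 µM and held for 30 min at room temperature in Tris pH 7.5 buffer with NaCl and MgCl2; the protein was a His6-MBP-tagged, N-terminally truncated mouse FoxP3 or FoxP1 fragment from E. coli, and the DNA a Klenow-filled double-stranded degenerate library. Amylose resin captured the complexes, which were washed three times. Binding is read as reads-per-million enrichment of pull-down versus input after Illumina sequencing, with replicates pooled.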
row,Sequence,binding signal
1,GATGATTGTTCTCCCAGCTGATGAATTTCGGAGGTCGAGTAAACAAATTTTCCTAATCTTTCTGTTCAAGCGCCATCTAC,0.25 RPM ratio (pull-down/input)
2,GATGATTGTTCTCCCAGCTGATGAATTTATTGTTTCGAGTAAACAAATTTTCCTAATCTTTCTGTTCAAGCGCCATCTAC,6.4 RPM ratio (pull-down/input)
3,GATGATTGTTCTCCCAGCTGATGAATTGTCTGTATCGAGTAAACAAATTTTCCTAATCTTTCTGTTCAAGCGCCATCTAC,0.624 RPM ratio (pull-down/input)
4,GATGATTGTTCTCCCAGCTGATGAATTTTGTGCCTCGAGTAAACAAATTTTCCTAATCTTTCTGTTCAAGCGCCATCTAC,1.84 RPM ratio (pull-down/input)
5,GATGATTGTTCTCCCAGCTGATGAATTTGTGCCTTCGAGTAAACAAATTTTCCTAATCTTTCTGTTCAAGCGCCATCTAC,4.02 RPM ratio (pull-down/input)
6,GATGATTGTTCTCCCAGCTGATGAATTCAAGCATTCGAGTAAACAAATTTTCCTAATCTTTCTGTTCAAGCGCCATCTAC,4.27 RPM ratio (pull-down/input)
7,GATGATTGTTCTCCCAGCTGATGAATTATTGCGATCGAGTAAACAAATTTTCCTAATCTTTCTGTTCAAGCGCCATCTAC,1.08 RPM ratio (pull-down/input)
8,GATGATTGTTCTCCCAGCTGATGAATTAGATGTGTCGAGTAAACAAATTTTCCTAATCTTTCTGTTCAAGCGCCATCTAC,2.71 RPM ratio (pull-down/input)
9,GATGATTGTTCTCCCAGCTGATGAATTCAGGCGATCGAGTAAACAAATTTTCCTAATCTTTCTGTTCAAGCGCCATCTAC,0.508 RPM ratio (pull-down/input)
10,GATGATTGTTCTCCCAGCTGATGAATTTGAATTTTCGAGTAAACAAATTTTCCTAATCTTTCTGTTCAAGCGCCATCTAC,0.538 RPM ratio (pull-down/input)
11,GATGATTGTTCTCCCAGCTGATGAATTAGGGCATTCGAGTAAACAAATTTTCCTAATCTTTCTGTTCAAGCGCCATCTAC,5.05 RPM ratio (pull-down/input)
12,GATGATTGTTCTCCCAGCTGATGAATTAGCTGTCTCGAGTAAACAAATTTTCCTAATCTTTCTGTTCAAGCGCCATCTAC,2.44 RPM ratio (pull-down/input)
13,GATGATTGTTCTCCCAGCTGATGAATTCAGCGCCTCGAGTAAACAAATTTTCCTAATCTTTCTGTTCAAGCGCCATCTAC,1.17 RPM ratio (pull-down/input)
14,GATGATTGTTCTCCCAGCTGATGAATTTTGAGCCTCGAGTAAACAAATTTTCCTAATCTTTCTGTTCAAGCGCCATCTAC,0.568 RPM ratio (pull-down/input)
15,GATGATTGTTCTCCCAGCTGATGAATTGTTTGTGTCGAGTAAACAAATTTTCCTAATCTTTCTGTTCAAGCGCCATCTAC,8.22 RPM ratio (pull-down/input)
16,GATGATTGTTCTCCCAGCTGATGAATTCTCCGCCTCGAGTAAACAAATTTTCCTAATCTTTCTGTTCAAGCGCCATCTAC,0.428 RPM ratio (pull-down/input)

row,Sequence,binding signal
1,GATGATTGTTCTCCCAGCTGATGAATTAGTAGGGTCGAGTAAACAAATTTTCCTAATCTTTCTGTTCAAGCGCCATCTAC,1.4 RPM ratio (pull-down/input)
2,GATGATTGTTCTCCCAGCTGATGAATTGTGCCGATCGAGTAAACAAATTTTCCTAATCTTTCTGTTCAAGCGCCATCTAC,1.02 RPM ratio (pull-down/input)
3,GATGATTGTTCTCCCAGCTGATGAATTGCGCATCTCGAGTAAACAAATTTTCCTAATCTTTCTGTTCAAGCGCCATCTAC,8.03 RPM ratio (pull-down/input)
4,GATGATTGTTCTCCCAGCTGATGAATTTATTTTTTCGAGTAAACAAATTTTCCTAATCTTTCTGTTCAAGCGCCATCTAC,4.63 RPM ratio (pull-down/input)
5,GATGATTGTTCTCCCAGCTGATGAATTGGCGCATTCGAGTAAACAAATTTTCCTAATCTTTCTGTTCAAGCGCCATCTAC,6.97 RPM ratio (pull-down/input)
6,GATGATTGTTCTCCCAGCTGATGAATTTGCATCATCGAGTAAACAAATTTTCCTAATCTTTCTGTTCAAGCGCCATCTAC,6.33 RPM ratio (pull-down/input)
7,GATGATTGTTCTCCCAGCTGATGAATTTGATTTCTCGAGTAAACAAATTTTCCTAATCTTTCTGTTCAAGCGCCATCTAC,4.02 RPM ratio (pull-down/input)
8,GATGATTGTTCTCCCAGCTGATGAATTATGCATCTCGAGTAAACAAATTTTCCTAATCTTTCTGTTCAAGCGCCATCTAC,7.47 RPM ratio (pull-down/input)
9,GATGATTGTTCTCCCAGCTGATGAATTGCTGATGTCGAGTAAACAAATTTTCCTAATCTTTCTGTTCAAGCGCCATCTAC,0.843 RPM ratio (pull-down/input)
10,GATGATTGTTCTCCCAGCTGATGAATTTGTATCTTCGAGTAAACAAATTTTCCTAATCTTTCTGTTCAAGCGCCATCTAC,5.56 RPM ratio (pull-down/input)
11,GATGATTGTTCTCCCAGCTGATGAATTGTAGCCATCGAGTAAACAAATTTTCCTAATCTTTCTGTTCAAGCGCCATCTAC,1.99 RPM ratio (pull-down/input)
12,GATGATTGTTCTCCCAGCTGATGAATTTATTATGTCGAGTAAACAAATTTTCCTAATCTTTCTGTTCAAGCGCCATCTAC,5.83 RPM ratio (pull-down/input)
13,GATGATTGTTCTCCCAGCTGATGAATTTGCCATTTCGAGTAAACAAATTTTCCTAATCTTTCTGTTCAAGCGCCATCTAC,2.91 RPM ratio (pull-down/input)
14,GATGATTGTTCTCCCAGCTGATGAATTCAGCTGTTCGAGTAAACAAATTTTCCTAATCTTTCTGTTCAAGCGCCATCTAC,1.19 RPM ratio (pull-down/input)
15,GATGATTGTTCTCCCAGCTGATGAATTCTTTTTTTCGAGTAAACAAATTTTCCTAATCTTTCTGTTCAAGCGCCATCTAC,0.311 RPM ratio (pull-down/input)
16,GATGATTGTTCTCCCAGCTGATGAATTTGCCAACTCGAGTAAACAAATTTTCCTAATCTTTCTGTTCAAGCGCCATCTAC,0.47 RPM ratio (pull-down/input)
